Experimental findings from PubChem BioAssay (Tox21) are described below.

“And” between values parts separate entries of the source, which are not always exact repeats. Equal values may be shown once. Inconclusive results are not listed. A structure can be active in one record and inactive in another. The source made the active and inactive calls. Unless noted, the call rests on the fitted dose curve; in most records, active means well fitted curve in the direction sought with a large enough effect in the repeat runs; inconclusive means weak or mixed curves; inactive means no such curve, though single readings can be large; an effect the other way counts as inactive or inconclusive.

Experiment [1] in a line: qHTS assay to identify small molecule antagonists of the thyroid receptor (TR) signaling pathway (AID 743065). Further: nearly all actives have a fitted effect of over 55% in size. Further: potency means the concentration at half of the fitted maximal effect. The procedure, abridged:
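GH3.TRE-Luc rat pituitary cells (two TREs driving luciferase) were dosed with compound, then stimulated with 1 nM T3 (final) for 23.5 h at 37 C. ONE-Glo luminescence was the read-out, with CellTiter-Fluor fluorescence as the cytotoxicity counter-screen.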

In experiment [2] the test system is thyroid hormone receptor (rat, GH3 cells). Briefly: qHTS assay to identify small molecule agonists of the thyroid receptor (TR) signaling pathway (AID 743066; calls by dose curve). (In qHTS, concentration-response curves come from the screen itself.)
Experiment [3] addresses Estrogen receptor (Homo sapiens) (UniProt P03372). In words: qHTS assay to identify small molecule antagonists of the estrogen receptor alpha (ER-alpha) signaling pathway (AID 743069; active means well fitted curve in the direction sought with a large enough effect in the signal ratio in the repeat runs, not every such curve was filed as active; the % refers to the signal ratio). In outline:
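In this cell-based reporter format, GripTite HEK293 cells harbouring ER-alpha-UAS-bla were grown overnight with 2% charcoal-stripped FBS, dosed with DMSO-dissolved compounds, then challenged with 17beta-estradiol. After 18 hr at 37C, beta-lactamase activity was detected by FRET fluorescence.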

Experiment [4] can be described thus: qHTS assay to identify small molecule antagonists of the estrogen receptor alpha (ER-alpha) signaling pathway - cell viability counter screen (AID 743074; calls by dose curve; further: nearly all actives have a fitted effect of over 45% in size).
Experiment [5] deals with Estrogen receptor (Homo sapiens) (UniProt P03372). In words: qHTS assay to identify small molecule agonists of the estrogen receptor alpha (ER-alpha) signaling pathway (AID 743075; calls by dose curve).
Sequence of Estrogen receptor (Homo sapiens) (P03372 whole entry, looked up): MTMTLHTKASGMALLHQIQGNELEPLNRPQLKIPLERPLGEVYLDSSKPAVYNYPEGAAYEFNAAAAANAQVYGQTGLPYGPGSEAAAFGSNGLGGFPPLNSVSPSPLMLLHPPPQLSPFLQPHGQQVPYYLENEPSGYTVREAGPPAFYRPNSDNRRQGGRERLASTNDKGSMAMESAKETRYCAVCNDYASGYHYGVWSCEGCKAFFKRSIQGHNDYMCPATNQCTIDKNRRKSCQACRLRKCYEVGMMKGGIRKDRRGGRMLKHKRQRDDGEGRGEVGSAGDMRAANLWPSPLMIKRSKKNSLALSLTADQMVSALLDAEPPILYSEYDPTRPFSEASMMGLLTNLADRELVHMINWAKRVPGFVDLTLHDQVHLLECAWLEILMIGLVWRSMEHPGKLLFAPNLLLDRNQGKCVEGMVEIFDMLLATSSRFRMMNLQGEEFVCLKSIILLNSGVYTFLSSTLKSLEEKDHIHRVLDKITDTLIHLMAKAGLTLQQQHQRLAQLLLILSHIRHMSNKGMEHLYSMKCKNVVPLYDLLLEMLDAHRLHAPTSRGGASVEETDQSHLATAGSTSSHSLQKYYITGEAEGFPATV
Experiment [6] has the same target. In words: qHTS assay to identify small molecule agonists of the estrogen receptor alpha (ER-alpha) signaling pathway using the BG1 cell line (AID 743079). Further: nearly all actives have a fitted effect of over 20% in size. Further: potency means the concentration at half of the fitted maximal effect.
A short description of experiment [7]: qHTS assay to identify small molecule antagonists of the estrogen receptor alpha (ER-alpha) signaling pathway using the BG1 cell line (AID 743080; calls by dose curve;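 further: BG1 cells stimulated with 17beta-estradiol alongside compound; series mostly up to about 70 µM; nearly all actives have a fitted effect of over 25% in size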). In outline: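 Luminescence from a 4×ERE-luciferase reporter in BG1-Luc-4E2 cells served as read-out. Cells, pre-cultured 5 days in stripped-serum phenol-red-free medium, were exposed to compound with 17beta-estradiol co-stimulation for 21.5 h at 37 C.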

A short description of experiment [8]: qHTS assay to identify small molecule antagonists of the estrogen receptor alpha (ER-alpha) signaling pathway using the BG1 cell line - cell viability counter screen (AID 743081).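 Further: compound given together with 17beta-estradiol as the ER stimulus; series mostly up to about 70 µM; nearly all actives have a fitted effect of over 45% in size.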
Another experiment concerns the target Aromatase (Homo sapiens) (UniProt P11511). Briefly: qHTS assay to identify aromatase inhibitors (AID 743083). Further: series mostly up to about 70 µM; nearly all actives have a fitted effect of over 55% in size.
Experiment [9] in a line: qHTS assay to identify aromatase inhibitors - cell viability counter screen (AID 743084).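 Further: cells stimulated with testosterone during compound exposure; nearly all actives have a fitted effect of over 55% in size.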
Experiment [10] can be described thus: qHTS assay to identify small molecule that activate the aryl hydrocarbon receptor (AhR) signaling pathway - cell viability counter screen (AID 743086).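 Further: HepG2 liver cells carrying the AhR DRE luciferase reporter; series mostly up to about 70 µM; nearly all actives have a fitted effect of over 45% in size.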 The procedure, abridged: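 HepG2-AhR-luc (HG2L7.5c1) cells, 4000/well, treated 24 h at 37 C with compound; viability measured as CellTiter-Fluor fluorescence after 30 min in the same wells as the luciferase read.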

Experiment [11] concerns the target Peroxisome proliferator-activated receptor gamma (Homo sapiens) (UniProt P37231). Briefly: qHTS assay to identify small molecule agonists of the peroxisome proliferator-activated receptor gamma (PPARg) signaling pathway (AID 743094; active means well fitted activation curve with a large enough effect in the signal ratio in the repeat runs, not every such curve was filed as active; the % refers to the signal ratio). In outline:
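Agonism was assessed in a beta-lactamase reporter system, HEK293H cells with a stably integrated UAS-bla construct under PPARg control; the 17 h treatment at 37C preceded a 1 h room-temperature FRET substrate read.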

Experiment [12] shares this target. Briefly: qHTS assay to identify small molecule antagonists of the peroxisome proliferator-activated receptor gamma (PPARg) signaling pathway (AID 743191; calls by dose curve; further: series mostly up to about 63 µM; nearly all actives have a fitted effect of over 30% in size). The procedure, abridged:
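GeneBLAzer PPARg UAS-bla HEK293H cells, 5 h post-plating, exposed to compounds 17 h at 37C. LiveBLAzer B/G FRET substrate added for 1 h at room temperature; beta-lactamase reporter read by fluorescence intensity.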

Experiment [13] can be described thus: qHTS assay to identify small molecule antagonists of the peroxisome proliferator-activated receptor gamma (PPARg) signaling pathway - cell viability counter screen (AID 743194). Further: nearly all actives have a fitted effect of over 55% in size. The procedure, abridged:
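Cytotoxicity counter screen in PPARg-bla HEK293H cells, same wells as reporter assay. Compounds plus 50 nM rosiglitazone (final) for 17 h at 37 C, then viability read by CellTiter-Glo luminescence.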

Experiment [14] in a line: qHTS assay for small molecule agonists of the antioxidant response element (ARE) signaling pathway (AID 743202; active means well fitted activation curve with a large enough effect in the signal ratio in the repeat runs, not every such curve was filed as active; the % refers to the signal ratio). In outline: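 HepG2 ARE-bla cells; 16 h treatment at 37 C; FRET-based beta-lactamase fluorescence read after 2 h substrate incubation at room temperature.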
Experiment [15] can be described thus: qHTS assay for small molecule agonists of the antioxidant response element (ARE) signaling pathway - cell viability counter screen (AID 743203; calls by dose curve; further: nearly all actives have a fitted effect of over 55% in size). The procedure, abridged: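 ATP content via CellTiter-Glo luminescence served as the viability measure. Cells: ARE-bla HepG2, 2,000 per well. Exposure: 16 hrs, 37C/5% CO2.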
Experiment [16] in a line: qHTS assay for small molecule activators of the heat shock response signaling pathway - cell viability counter screen (AID 743209). Further: nearly all actives have a fitted effect of over 50% in size. In outline: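 Compounds dissolved in DMSO were added to overnight-plated HSE-bla HeLa cells and left 5 h at 37 C. Cell viability was quantified by luminescence using CellTiter-Glo.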
A short description of experiment [17]: qHTS assay for small molecule activators of the heat shock response signaling pathway (AID 743210; active means well fitted activation curve with a large enough effect in the signal ratio in the repeat runs, with a control signal flat, not every such curve was filed as active; the % refers to the signal ratio; further: potency means the concentration at half of the fitted maximal effect;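 on activation: HeLa cells with beta-lactamase reporter driven by heat shock elements; series mostly up to about 63 µM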). In outline:
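Following overnight attachment, HSE-bla HeLa cells received test compounds for 5 h at 37 C; beta-lactamase activity was then detected via FRET substrate fluorescence.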

Experiment [18] is described as follows: qHTS assay to identify small molecule agonists of the peroxisome proliferator-activated receptor delta (PPARd) signaling pathway - cell viability counter screen (AID 743211). Further: nearly all actives have a fitted effect of over 55% in size. In outline:
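Viability was measured as CellTiter-Glo luminescence (30 min, room temperature) in the same wells as the beta-lactamase readout. GeneBLAzer PPARd UAS-bla HEK293H cells received compound after 5 h plating and were incubated 17 h at 37 C.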

Experiment [19] has as its target Aryl hydrocarbon receptor (Homo sapiens) (UniProt P35869). Briefly: qHTS assay to identify small molecule that activate the aryl hydrocarbon receptor (AhR) signaling pathway (AID 743085).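 Further: HG2L7.5c1 human HepG2 liver cells with stably integrated DRE-driven firefly reporter; series mostly up to about 70 µM; nearly all actives have a fitted effect of over 15% in size.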 The procedure, abridged:
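Luminescence (ONE-Glo) from a dioxin-responsive-element luciferase reporter in HG2L7.5c1 HepG2 cells after 24 hr compound exposure at 37C; viability measured by CellTiter-Fluor fluorescence beforehand.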

Sequence of Peroxisome proliferator-activated receptor gamma (Homo sapiens) (P37231 whole entry, looked up): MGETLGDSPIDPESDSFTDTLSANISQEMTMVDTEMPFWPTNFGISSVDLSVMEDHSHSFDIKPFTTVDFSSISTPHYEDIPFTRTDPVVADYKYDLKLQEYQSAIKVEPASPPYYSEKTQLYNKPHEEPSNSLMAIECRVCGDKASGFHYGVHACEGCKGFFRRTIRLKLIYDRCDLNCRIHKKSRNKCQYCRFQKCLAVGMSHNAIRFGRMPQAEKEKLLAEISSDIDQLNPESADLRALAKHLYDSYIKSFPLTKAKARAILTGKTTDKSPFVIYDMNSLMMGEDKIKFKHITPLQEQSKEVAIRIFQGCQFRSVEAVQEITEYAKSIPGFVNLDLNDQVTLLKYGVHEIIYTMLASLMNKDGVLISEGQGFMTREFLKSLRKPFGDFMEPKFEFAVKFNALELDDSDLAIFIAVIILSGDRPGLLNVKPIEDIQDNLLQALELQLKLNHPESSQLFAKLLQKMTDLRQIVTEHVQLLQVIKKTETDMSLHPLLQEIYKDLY
Sequence of Aromatase (Homo sapiens) (P11511 whole entry, looked up): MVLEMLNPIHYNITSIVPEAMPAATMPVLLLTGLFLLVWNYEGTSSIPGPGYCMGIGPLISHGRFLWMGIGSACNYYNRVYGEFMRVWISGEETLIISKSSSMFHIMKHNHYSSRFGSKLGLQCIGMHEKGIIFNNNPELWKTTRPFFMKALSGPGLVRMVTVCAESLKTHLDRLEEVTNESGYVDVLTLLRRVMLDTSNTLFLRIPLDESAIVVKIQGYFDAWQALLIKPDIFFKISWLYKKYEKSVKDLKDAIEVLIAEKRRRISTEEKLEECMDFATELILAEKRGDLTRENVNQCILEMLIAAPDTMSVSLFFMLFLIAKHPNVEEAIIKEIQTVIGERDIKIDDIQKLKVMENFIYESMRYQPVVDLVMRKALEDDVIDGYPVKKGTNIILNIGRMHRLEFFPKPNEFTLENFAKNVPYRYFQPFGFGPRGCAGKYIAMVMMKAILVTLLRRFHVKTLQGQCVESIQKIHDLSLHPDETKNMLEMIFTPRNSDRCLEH
Sequence of Aryl hydrocarbon receptor (Homo sapiens) (P35869 whole entry, looked up): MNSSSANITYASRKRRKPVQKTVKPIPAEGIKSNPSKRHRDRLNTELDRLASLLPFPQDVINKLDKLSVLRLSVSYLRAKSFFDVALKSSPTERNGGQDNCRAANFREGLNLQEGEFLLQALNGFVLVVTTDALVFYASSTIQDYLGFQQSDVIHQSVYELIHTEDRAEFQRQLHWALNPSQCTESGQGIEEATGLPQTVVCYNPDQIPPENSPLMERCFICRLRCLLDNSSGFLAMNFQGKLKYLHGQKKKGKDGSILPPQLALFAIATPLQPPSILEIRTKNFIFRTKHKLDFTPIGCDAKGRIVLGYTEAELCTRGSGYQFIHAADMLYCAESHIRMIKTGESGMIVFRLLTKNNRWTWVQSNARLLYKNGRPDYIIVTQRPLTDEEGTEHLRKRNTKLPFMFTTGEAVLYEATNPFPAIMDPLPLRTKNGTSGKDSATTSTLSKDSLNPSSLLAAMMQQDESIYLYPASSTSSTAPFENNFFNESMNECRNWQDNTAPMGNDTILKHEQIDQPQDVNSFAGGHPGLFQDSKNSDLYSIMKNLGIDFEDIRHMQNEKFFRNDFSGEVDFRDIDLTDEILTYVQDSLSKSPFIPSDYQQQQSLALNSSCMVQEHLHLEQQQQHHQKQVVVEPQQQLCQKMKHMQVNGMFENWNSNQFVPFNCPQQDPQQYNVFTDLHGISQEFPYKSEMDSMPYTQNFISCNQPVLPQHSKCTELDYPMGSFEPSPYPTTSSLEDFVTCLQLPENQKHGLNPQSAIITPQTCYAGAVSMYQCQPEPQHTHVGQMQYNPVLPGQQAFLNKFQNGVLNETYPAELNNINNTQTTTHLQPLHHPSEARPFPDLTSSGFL

As for `NNS(=O)(=O)c1ccc(Oc2ccc(S(=O)(=O)NN)cc2)cc1`, the Potency entry (in experiment [1]; in [3]; in [4]; in experiment [6]; in experiment [8]; in the experiment with Aromatase (Homo sapiens)) was “inactive” each time. For the same compound, the Potency result in [9], in [11], in [12], in experiment [13], in experiment [14] and in experiment [15] was “inactive” each time. In addition, the Potency entry in experiment [17] and in experiment [18] was “inactive” in each case. Further, the call in experiment [2], in experiment [5], in experiment [7], in experiment [10] and in [16] was inactive.
For the compound `Cc1cc(S(=O)(=O)O)c(N)cc1Cl`, the Potency entry (in [1]; in experiment [3]; in experiment [4]; in experiment [6]; in [8]; in the experiment with Aromatase (Homo sapiens)) was “inactive” throughout. Moreover, the Potency result in experiment [9], in experiment [11], in [12], in experiment [13], in [15] and in [17] was “inactive” in each case. In [18], the Potency entry is “inactive”. Further, the outcome in experiment [2], in experiment [5], in experiment [7], in experiment [10] and in [16] was inactive.
As to `CS(=O)(=O)c1ccc([C@@H](O)[C@@H](CF)NC(=O)C(Cl)Cl)cc1`, the Potency entry (in experiment [1]; in experiment [3]; in experiment [4]; in [6]; in [8]; with Aromatase (Homo sapiens)) was “inactive” throughout. Moreover, the Potency entry in experiment [9], in experiment [19], in [11], in experiment [12], in experiment [13] and in experiment [14] was “inactive” in each case. Further, the Potency entry in experiment [15], in experiment [17] and in [18] was “inactive” throughout. Besides, the compound was called inactive in [2], in experiment [5], in experiment [10] and in [16].
`C=Cc1ccccc1`: the Potency entry (in [1]; in [3]; in experiment [4]; in experiment [6]; in experiment [8]; with Aromatase (Homo sapiens)) was “inactive” in each case. Moreover, the Potency result in [9], in experiment [11], in [13], in experiment [14], in experiment [15] and in [17] was “inactive” throughout. Further, the Potency result in [18] is “inactive”. Besides, the compound was called inactive in [2], in [5], in [7], in experiment [10] and in experiment [16].
For `CCc1cc(Cl)c(OC)c(C(=O)NC[C@@H]2CCCN2CC)c1O`, the Potency in experiment [1] is 23.7 µM (active) and 11.4 µM (active) and 11.9 µM (active); in experiment [6], 10.6 µM (active) and inactive. Besides, the compound was classed as inactive in experiment [2], in experiment [5], in experiment [7], in experiment [10] and in [16]. Further, the Potency entry (in [3]; in experiment [4]; in experiment [8]; with Aromatase (Homo sapiens); in experiment [9]; in experiment [11]) was “inactive” in each case. Besides, the Potency entry in experiment [13], in experiment [14], in [15], in [17] and in experiment [18] was “inactive” in each case.
For the compound `OCC(CBr)(CBr)CBr`, the Potency result in experiment [1], in experiment [3], in [4], in experiment [6], in experiment [8] and in experiment [9] was “inactive” each time. Further, the Potency entry in experiment [11], in experiment [12], in experiment [15], in experiment [17] and in [18] was “inactive” throughout. Besides, the result in experiment [2], in [5], in experiment [7], in experiment [10] and in experiment [16] was inactive.
Take `FC(F)(F)C(F)(F)C(F)(F)C(F)(F)C(F)(F)C(F)(F)C(F)(F)C(F)(F)Br`: the Potency entry (in [1]; in experiment [3]; in [4]; in experiment [6]; in [8]; with Aromatase (Homo sapiens)) was “inactive” in each case. The Potency entry in [9], in experiment [11], in experiment [13], in [14], in experiment [15] and in experiment [17] was “inactive” throughout. Moreover, the Potency entry in experiment [18] was “inactive”. Besides, the compound was classed as inactive in experiment [2], in experiment [5], in [7], in experiment [10] and in [16].
Turning to `COc1cc(C)ccc1C(C)C`, the Potency entry (in experiment [1]; in experiment [3]; in experiment [4]; in experiment [6]; with Aromatase (Homo sapiens); in experiment [9]) was “inactive” throughout. For the same compound, the Potency entry in experiment [19], in experiment [11], in experiment [12], in [13], in experiment [14] and in experiment [15] was “inactive” each time. Moreover, the Potency result in [17] and in [18] was “inactive” each time. Besides, the compound was called inactive in [2], in experiment [5], in experiment [7], in experiment [10] and in experiment [16].
Consider `CCOC(=O)C1CC(=O)C(=C(O)C2CC2)C(=O)C1` (configuration not stated), for which the Potency entry (in experiment [1]; in [3]; in experiment [4]; in [6]; in experiment [8]; in the experiment with Aromatase (Homo sapiens)) was “inactive” in each case. For the same compound, the Potency result in experiment [9], in experiment [11], in [12], in experiment [13], in experiment [14] and in [15] was “inactive” each time. For the same compound, the Potency result in experiment [17] and in [18] was “inactive” throughout. In addition, the outcome in experiment [2], in experiment [5], in experiment [7], in [10] and in [16] was inactive.
In the case of `CCN[C@H]1CN(CCCOC)S(=O)(=O)c2sc(S(N)(=O)=O)cc21`, the Potency entry (in [1]; in experiment [3]; in [4]; in experiment [6]; in [8]; with Aromatase (Homo sapiens)) was “inactive” in each case. Also, the Potency result in experiment [9], in experiment [11], in experiment [12], in [13], in experiment [14] and in experiment [15] was “inactive” throughout. For the same compound, the Potency entry in [17] and in experiment [18] was “inactive” in each case. Further, the compound was classed as inactive in experiment [2], in experiment [5], in experiment [7], in experiment [10] and in [16].
On to `CCCCNC(=S)NCCCC`, for which the Potency entry (in experiment [1]; in [3]; in [4]; in experiment [6]; in [8]; with Aromatase (Homo sapiens)) was “inactive” each time. In addition, the Potency entry in experiment [9], in experiment [19], in experiment [11], in [12], in experiment [13] and in experiment [15] was “inactive” throughout. Further, the outcome in [2], in experiment [5], in experiment [7] and in experiment [16] was inactive. Besides, the Potency in experiment [17] is 23.6 µM (active).
With `CC(C)C(=O)OCC(C)(C)C(O)C(C)C` (configuration not stated), the Potency entry (in experiment [1]; in experiment [3]; in [4]; in experiment [6]; in experiment [8]; with Aromatase (Homo sapiens)) was “inactive” throughout. Besides, the Potency result in experiment [19], in [11], in [12], in [13], in [14] and in [15] was “inactive” throughout. Also, the Potency result in [17] and in [18] was “inactive” each time. In addition, the compound was classed as inactive in experiment [2], in experiment [5], in [7], in experiment [10] and in [16].
Consider `Oc1ccccc1F`, for which the Potency entry (in experiment [1]; in [3]; in [4]; in [6]; in experiment [8]; in the experiment with Aromatase (Homo sapiens)) was “inactive” throughout. Besides, the Potency result in experiment [9], in experiment [11], in [13], in [14], in experiment [15] and in experiment [17] was “inactive” each time. In experiment [18], the Potency entry is “inactive”. Moreover, the compound was classed as inactive in [2], in experiment [5], in [7], in experiment [10] and in experiment [16].
